Screening data: PubChem, Broad Institute
This is one part of a sample in which hits are shown more often than they occur.
CD40 NFkB inh = CD40 pathway inhibition in BL2 cells; BL2 NF-kB luciferase reporter, CD40L-induced, 4 h; AID 1053188; actives 0.94% (n = 83,000); inhibition, % at 10 µM;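 active means mean inhibition of at least 50% with a set share of replicates also reaching that level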;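 further: 0% = neutral control wells and 100% = IKK inhibitor VII at 50 µM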
Numbers without * were called inactive; ! = repeats disagree; [ ] = remark or other dose.

SMILES | CD40 NFkB inh
CO[C@H]1CN(C)C(=O)c2cc(NC(=O)c3ccno3)ccc2OC[C@H](C)NC[C@@H]1C | -19
COc1ccc(/C=C2/CCC(CN3CCOCC3)C2=O)cc1 (configuration not stated) | 74*
COc1ccc(C(=O)/C=C/C(=O)N(CC(=O)NC2CCCCC2)Cc2ccccc2OC)c(O)c1 | 2
C[C@@H]1CN([C@H](C)CO)C(=O)c2cccc(NS(=O)(=O)c3ccc(Cl)cc3)c2O[C@H]1CN(C)Cc1ccc(C(=O)Nc2ccccc2N)cc1 | -37[25 µM]
COc1ccc(C(=O)/C=C/C(=O)N(CC(=O)NC2CCCCC2)Cc2ccccc2)c(O)c1 | 105*
N#C[C@@H]1[C@H](c2ccc(-c3ccccc3F)cc2)[C@H](CO)N1C(=O)C1CC1 | 2
CO[C@H]1CN(C)C(=O)c2cc(NC(=O)C3CCOCC3)ccc2OC[C@H](C)NC[C@H]1C | -9[25 µM]
CC(=O)N(C)c1ccc(NC(=S)Nc2ccc(C(C)C)cc2)cc1 | -14
COc1ccc(S(=O)(=O)N(C)C[C@H]2Oc3ccc(NC(=O)Nc4ccc(C(F)(F)F)cc4)cc3C(=O)N([C@@H](C)CO)C[C@H]2C)cc1 | 61*[25 µM]
CCC(=O)N1[C@H](CO)[C@@H]2c3ccccc3N(C(=O)c3cnccn3)C[C@@H]21 | 2[25 µM]
COc1ccc2sc(N(CCCN(C)C)C(=O)c3ccc(C(=O)c4ccccc4)cc3)nc2c1 | 9
CC(C)C(NC(=O)CN1C(=O)c2ccccc2S1(=O)=O)C(C)C | -1
CC(C)NC(=O)N1CC(=O)N2[C@H](CO)[C@@H](c3ccc(/C=C/c4ccccc4)cc3)[C@H]2C1 | 53*[25 µM]
C[C@H](CO)N1C[C@H](C)[C@H](CN(C)Cc2ccc(-c3ccccc3)cc2)OCc2ccccc2-c2ccccc2C1=O | 6
Nc1nnc(CCOc2ccc(Cl)cc2)s1 | -4
COc1ccccc1NC(=O)N1CC(=O)N2[C@H](CO)[C@H](c3ccc(-c4cccc(C)c4)cc3)[C@@H]2C1 | 13[25 µM]
CCC(=O)N1[C@H](CO)[C@@H](c2ccccc2)[C@@H]1CN(C)C(=O)CN1CCOCC1 | 0[25 µM]
CO[C@@H](CN(C)C(=O)C1CC1)[C@@H](C)CN(C(=O)Nc1ccc(C(F)(F)F)cc1)[C@@H](C)CO | -2
O=C(C[C@H]1CC[C@@H]2[C@H](COC[C@@H](O)CN2Cc2ccc3c(c2)OCO3)O1)N1CCCCC1 | 1[25 µM]
O=C(c1ccc2c(c1)OCO2)N1C[C@@H]2[C@H](c3ccccc31)[C@H](CO)N2C(=O)CC1CC1 | -3[25 µM]
N#C[C@H]1[C@@H](c2ccc(C#Cc3ccc(F)cc3)cc2)[C@H](CO)N1C(=O)C1CCC1 | 6[25 µM]
Cc1ccc(S(=O)(=O)N(C)C[C@@H]2OCCCC[C@@H](C)Oc3ccc(NS(=O)(=O)c4cccs4)cc3C(=O)N([C@@H](C)CO)C[C@@H]2C)cc1 | 7
C[C@H](CO)N1C[C@H](C)[C@@H](CN(C)Cc2ccncc2)OCc2ccccc2-c2ccccc2C1=O | -13
COc1ccccc1NC(=O)N(C)C[C@@H]1OCc2ccccc2-c2c(n(C)c3ccccc23)C(=O)N([C@H](C)CO)C[C@H]1C | 6
C[C@H](CO)N1C[C@H](C)[C@H](CN(C)C(=O)Nc2ccc(-c3ccccc3)cc2)OCc2ccccc2-c2ccccc2C1=O | 2[25 µM]
SMILES | CD40 NFkB inh
C[C@H](CO)N1C[C@H](C)[C@@H](CN(C)Cc2cccc(C(F)(F)F)c2)OCc2ccccc2-c2c(n(C)c3ccccc23)C1=O | 73*[25 µM]
COc1c(C)c2c(c(O)c1C/C=C(/C)CCC(=O)O)C(=O)OC2 | -9[25 µM]
O=C(COC(=O)c1ccccc1[N+](=O)[O-])c1ccc(C2CCCCC2)cc1 | 91*
C[C@@H]1CN([C@H](C)CO)C(=O)c2c(c3ccccc3n2C)-c2ccccc2CO[C@@H]1CN(C)S(C)(=O)=O | -8
CC(C)C#Cc1ccc([C@@H]2[C@@H](C#N)N(C(=O)c3ccccn3)[C@@H]2CO)cc1 | -11[25 µM]
Cc1ccccc1NC(=O)C[C@H]1CC[C@H]2[C@@H](COc3ccc(NC(=O)NC(C)C)cc3C(=O)N2C)O1 | 0[25 µM]
COCC(=O)N1[C@H](CO)[C@H](c2ccccc2-c2ccccc2)[C@@H]1C#N | 0[25 µM]
CN1C(=O)c2cc(NC(=O)c3cnccn3)ccc2OC[C@H]2O[C@@H](CC(=O)NCC3CC3)CC[C@H]21 | 8
COc1ccc2c3c(n(C)c2c1)[C@H](CO)N(C(C)=O)CC31CN(S(=O)(=O)c2ccccc2)C1 | 8[25 µM]
CO[C@@H]1CN(C)C(=O)c2cc(NC(=O)C3CCCC3)ccc2OC[C@@H](C)NC[C@@H]1C | -2
O=C(c1ccccc1F)N1CC(=O)N2[C@H](C1)[C@@H](c1ccc(C#Cc3ccccc3)cc1)[C@@H]2CO | 15[25 µM]
O=C(C1CCCC1)N1CC(=O)N2[C@@H](CO)[C@H](c3ccc(C#CCc4ccccc4)cc3)[C@@H]2C1 | 93*
CC(=O)c1ccc(NC(=O)c2noc3c2CCC3)cc1 | 58*
C/C=C/c1ccc([C@H]2[C@@H](CNS(C)(=O)=O)N(CC3CCCC3)[C@H]2CO)cc1 | 5
O=C(CN1CCN(Cc2ccccc2Cl)C1=O)NC1CCCCCCC1 | 11
C[C@H]1CN([C@@H](C)CO)C(=O)c2c(c3ccccc3n2C)-c2ccccc2CO[C@@H]1CN(C)Cc1ccccc1C(F)(F)F | 14[25 µM]
CCOc1ccc2c(ccc(/C=C/c3cc(C)c4cccnc4c3O)[n+]2C)c1 | 79*
CN(C)C(=O)C[C@@H]1CC[C@H]2[C@@H](COc3ccc(NC(=O)C4CCC4)cc3C(=O)N2C)O1 | -3
COC(=O)[C@@H]1[C@@H](CO)[C@@H]2Cn3c(ccc(-c4ccccc4)c3=O)[C@@H]2N1CC1CCCCC1 | 12[25 µM]
COc1ccc(C2NC(C(=O)O)Cc3c2[nH]c2ccccc32)cc1OC (configuration not stated) | -14
Cc1noc(C)c1S(=O)(=O)N(C)C[C@@H]1Oc2ccc(NS(=O)(=O)c3cn(C)cn3)cc2CC(=O)N([C@H](C)CO)C[C@@H]1C | -3[25 µM]
COCCN(C[C@@H]1N[C@@H](CO)[C@@H]1c1ccc(-c2ccc(F)cc2)cc1)C(C)=O | 9[25 µM]
CC(C)NC(=O)NCC[C@@H]1CC[C@H](NS(=O)(=O)c2ccc(Oc3ccccc3)cc2)[C@H](CO)O1 | 7[25 µM]
O=S(=O)(Cc1ccccc1)N1[C@@H]2CNC[C@H]1C2c1ccc(/C=C/c2ccccc2)cc1 (some centres not stated) | -31
COC(=O)c1ccc(CN2CC(=O)N3[C@@H](CO)[C@H](c4ccc(-c5cccnc5)cc4)[C@@H]3C2)cc1 | 7[25 µM]
SMILES | CD40 NFkB inh
CCc1nc2ccccc2n1Cc1ccc(OC)c(OC)c1 | 5
Cc1ccc(S(=O)(=O)N(C)C[C@@H]2OCCCC[C@@H](C)Oc3ccc(NS(C)(=O)=O)cc3C(=O)N([C@@H](C)CO)C[C@@H]2C)cc1 | 9
COc1ccc(S(=O)(=O)N(C)C[C@H]2Oc3ccc(NC(=O)Nc4ccc(C(F)(F)F)cc4)cc3C(=O)N([C@H](C)CO)C[C@H]2C)cc1 | 66*[25 µM]
N#C[C@@H]1[C@H](c2ccc(C#CC3CCCC3)cc2)[C@@H](CO)N1C(=O)Nc1ccc(F)cc1 | 48*
CC(=NNC(=S)N1CCN(c2ccccn2)CC1)c1ccccn1 | 2
Cn1nc(-c2ccc(Cl)cc2)nc2c(=O)n(C)c(=O)nc1-2 | 84*
COc1ccc2c3c(n(C)c2c1)[C@@H](CO)NCC31CCN(C(=O)c2ccc(F)cc2)CC1 | 6
CN1C(=O)CSc2ccc(NC(=O)N3CCc4ccccc43)cc21 | -118
CS(=O)(=O)Nc1ccc2c(c1)[C@@H]1C[C@@H](CC(=O)NCc3cc(F)ccc3F)O[C@H](CO)[C@@H]1O2 | -3[25 µM]
Cc1ccccc1S(=O)(=O)N1[C@H](C#N)[C@@H](c2ccc(C#CC3CCCCC3)cc2)[C@@H]1CO | 0
CC(=O)N(C)C[C@@H]1Oc2c(cccc2N(C)C)C(=O)N(C)C[C@H]1C | -11
